# Assay outcomes deposited in PubChem by several laboratories.
# Sampled rows, rich in hits. Any-hit rate of the full collection: about 3.5%.
# Bead autofluor – counter-screen for toxin protease inhibitors: compound fluorescence; compound autofluorescence counterscreen, microsphere flow cytometry; hits give high values; fluorescence intensity (concentration not given with the values); AID 624483; 360,000 compounds, 3.1% hits; in the data active = fluorescence intensity above about 16000; inconclusive = no clear call, values can overlap the other calls
# Anthrax LF prot – inhibitors of Bacillus anthracis lethal factor protease; inhibition, % at 10 µM; P15917; 360,000 compounds, 0.12% hits; AID 588501; multiplex microsphere protease cleavage assay, LF; also: plate controls were buffer without enzyme for full effect and enzyme alone for no effect
# Target sequence (P15917 whole entry, looked up): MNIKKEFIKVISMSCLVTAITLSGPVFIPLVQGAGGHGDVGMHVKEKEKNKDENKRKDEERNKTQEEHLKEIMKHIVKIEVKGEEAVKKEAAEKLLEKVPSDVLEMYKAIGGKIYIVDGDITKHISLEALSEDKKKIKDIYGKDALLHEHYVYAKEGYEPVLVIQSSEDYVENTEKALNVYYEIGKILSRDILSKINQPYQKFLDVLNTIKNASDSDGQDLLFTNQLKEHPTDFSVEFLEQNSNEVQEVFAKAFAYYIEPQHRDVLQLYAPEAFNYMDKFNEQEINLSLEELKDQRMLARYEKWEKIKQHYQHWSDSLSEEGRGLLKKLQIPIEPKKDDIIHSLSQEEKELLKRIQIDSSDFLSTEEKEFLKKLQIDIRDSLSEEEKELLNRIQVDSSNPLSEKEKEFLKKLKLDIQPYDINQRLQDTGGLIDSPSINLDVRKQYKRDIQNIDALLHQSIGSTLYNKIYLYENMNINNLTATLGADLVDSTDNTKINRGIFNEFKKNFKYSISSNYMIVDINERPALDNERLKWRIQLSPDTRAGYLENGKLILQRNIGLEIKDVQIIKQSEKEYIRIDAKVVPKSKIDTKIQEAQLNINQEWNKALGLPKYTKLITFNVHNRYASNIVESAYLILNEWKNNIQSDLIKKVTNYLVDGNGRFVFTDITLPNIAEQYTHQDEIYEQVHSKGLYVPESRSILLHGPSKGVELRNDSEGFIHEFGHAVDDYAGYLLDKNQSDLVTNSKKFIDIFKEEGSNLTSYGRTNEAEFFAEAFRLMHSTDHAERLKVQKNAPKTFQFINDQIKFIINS
# BoNT-F LC inh – inhibitors of Botulinum neurotoxin F light chain protease. 360,000 compounds, 0.22% hits. AID 588497. Multiplex microsphere protease cleavage assay, flow cytometry. inhibition, % at 10 µM; in the data active = inhibition above about 35%, passing the limit was not always enough; inconclusive = no clear call, values can overlap the other calls; also: plate controls were buffer without enzyme for full effect and enzyme alone for no effect
# BoNT A protease – blocks Botulinum neurotoxin A light chain protease; multiplex microsphere protease substrate cleavage, flow cytometry; inhibition, % at 10 µM; 360,000 compounds, 0.17% hits; AID 588499; also: plate controls were buffer without enzyme for full effect and enzyme alone for no effect
# 3CLpro inhibitor – SARS-CoV 3CLpro protease inhibition; recombinant SARS-CoV 3CLpro, quenched FRET peptide cleavage; inhibition, % at 6 µM; AID 1706; P0C6X7; 290,000 compounds, 0.14% hits; in the data active = inhibition above about 12%
# Active calls of the source: *; ? = inconclusive; · = no result given. Rule as the data show it, unless noted: active = inhibition above about 30%; inconclusive = no clear call, values can overlap the other calls; inactive = below that.
SMILES,Bead autofluor,Anthrax LF prot,BoNT-F LC inh,BoNT A protease,3CLpro inhibitor
O=C(NCC1CCCO1)c1ccc2c(=O)n(Cc3ccco3)c(SCC(=O)N3CCCC3)nc2c1 (centres undefined),5059,10,5,0,2
COC(=O)/C(=C(O)\C=C\c1ccccc1[N+](=O)[O-])c1nc2ccccc2[nH]1,5475,-2,-4,0,-1
O=C(CN1CCCc2ccccc21)NC(=O)NCc1ccco1,17200*,-4,-3,-1,1
COc1cc2[nH]c(=S)n(NC(=O)c3ccccc3)c(=O)c2cc1OC,16796*,0,0,-1,-3
O=C(CSc1nnc(-c2n[nH]c3ccccc23)n1-c1ccccc1)Nc1cccc(Cl)c1,2517,0,3,0,-1
CCOC(=O)c1ccc(NC(=O)CCNS(=O)(=O)c2ccc3c(c2)oc(=O)n3C)cc1,23217*,-2,0,0,5
CCOc1ccc(-c2c(=O)n(OCc3ccccc3Br)c3ccccc3[n+]2[O-])c(OCC)c1,4167,-2,-2,0,2
O=S(=O)(NCCc1ccncc1)c1ccc(Br)cc1,22923*,0,4,1,-5
Cc1ccc(C)c(S(=O)(=O)N2CCN(CC(=O)Nc3ccc4c(c3)OCCO4)CC2)c1,24103*,3,-2,-1,1
COc1ccc(C2=NOC(C(=O)NCCN3CCOCC3)C2)cc1 (centres undefined),21268*,0,0,-2,1
C=CCOc1cccc(C2/C(=C(/O)c3ccc(F)cc3)C(=O)C(=O)N2CCN2CCOCC2)c1 (centres undefined),4569,3,-16,0,4
Cc1nnc(Sc2c(N)n(C)c(=O)n(C)c2=O)s1,20250*,-7,-3,0,2
CCOC(=O)CSc1nc2ccccc2c(=O)n1CC1COc2ccccc2O1 (centres undefined),22016*,-5,-5,-3,1
Cc1cc(C)nc(OC(=O)c2c(Cl)cc(Cl)cc2Cl)n1,4319,-8,0,-1,2
CC(=O)N1CCC(=NNS(=O)(=O)c2cccc([N+](=O)[O-])c2)CC1,9361,-14,0,0,4
Cc1cc(C)n(-c2nc(N(c3ccccc3)c3ccccc3)nc(-n3nc(C)cc3C)n2)n1,17611*,-2,-5,-7,0
CN1CCN(C(=O)c2ccc3ccccc3c2)CC1,23924*,1,3,0,-5
CN(C)CCCNc1nc(N)c([N+](=O)[O-])c(NCc2ccccc2)n1,3184,10,3,-2,5
CCCCNC(=O)CCCn1c(=S)[nH]c2cc3c(cc2c1=O)OCO3,20235*,-3,-3,?,1
CCCCNC(=S)Nc1ccc(Oc2ccccc2)cc1,4056,-3,-1,-1,2
Cc1cc(NC(=O)CCC(=O)N(Cc2ccco2)C2(C(=O)NC3CCCC3)CCC(C)CC2)no1 (centres undefined),5780,1,-8,0,-1
COc1ccc(Cn2ccnc2)cc1Br,23086*,0,-5,-1,-5
Cn1c(=O)n(-c2cccc(Cl)c2)c(=O)c2c3c(sc21)COC(C)(C)C3,17764*,-1,-5,-3,2
COC(=O)c1ccc(Sc2ccc(C)cc2)c(N)c1,24100*,-1,-5,-2,4
CC1=C(C(=O)Nc2ccccc2)C(c2ccccn2)n2nc(CCCO)nc2N1 (centres undefined),4217,-15,2,0,·
SMILES,Bead autofluor,Anthrax LF prot,BoNT-F LC inh,BoNT A protease,3CLpro inhibitor
CCOC(=O)CCP(=O)(O)C(C)(O)c1ccccc1 (centres undefined),18987*,1,0,2,7
O=C(OCC#CCSc1nnc(-c2cccc3ccccc23)o1)c1ccco1,20284*,-2,-4,?,4
CC(=O)Nc1nonc1-c1nc2ccccc2n1Cc1ccccc1,3900,2,14,0,-2
Cc1nnc(SCC(=O)N2CCN(S(=O)(=O)c3ccc(Cl)cc3)CC2)[nH]c1=O,3310,0,7,0,0
O=C1NC(=O)C2C1C(c1cccs1)NN2Cc1ccccc1 (centres undefined),4367,-4,-11,0,1
Cc1cc(C(=O)O)ccc1-c1ccc(/C=C2\NC(=O)N(Cc3ccccc3Cl)C2=O)o1,4188,4,-3,0,-2
COCCN(C(=O)COC(=O)CC(C)c1ccccc1)c1c(N)n(Cc2ccccc2)c(=O)[nH]c1=O (centres undefined),?,2,-18,-3,·
COc1ccc(C2/C=C\CN(S(=O)(=O)/C=C/c3ccccc3)CC(=O)N2Cc2ccc(F)cc2)cc1 (centres undefined),2888,1,1,0,·
COc1ccc(CNC(=O)C2CC(c3ccc(F)cc3)=NO2)cc1 (centres undefined),22739*,-1,2,1,0
COc1ccc(NS(=O)(=O)c2cccc(C(=O)NCC(c3ccc(OC)cc3)N3CCCCC3)c2)cc1 (centres undefined),7419,-3,-10,-1,·
CCc1ccc(NC(=O)CSc2nc3cc(C(=O)OC)ccc3c(=O)n2Cc2ccco2)cc1,6295,-4,0,1,-4
CC1CCN(c2nc3nonc3nc2N2CCC(C)CC2)CC1,21212*,-2,-2,?,0
CS(=O)(=O)c1ccc(N)c(SSc2cc(S(C)(=O)=O)ccc2N)c1,3962,-6,-6,1,·
CC(=O)NS(=O)(=O)c1ccc(NC(=O)c2ccccc2F)cc1,23846*,-3,-2,-1,-5
CCN(CC)c1nc2ccccc2nc1-n1nc(C)cc1C,24280*,-2,0,?,2
CC#CCCCC(=O)Nc1cc(OC)nc(OC)n1,22745*,-1,4,2,-2
O=C1CN(C(=O)COC(=O)Cc2ccccc2)c2ccccc2N1,4236,1,0,0,0
COc1ccccc1CNC(=O)C1(C)CCN1Cc1ccc2ccccc2c1 (centres undefined),3618,-1,-4,0,·
COc1ccc(Cl)cc1NC(=S)NCc1cccs1,3362,-6,-1,0,2
CCN1/C(=C/C=C/c2sc3ccccc3[n+]2CC)Sc2ccccc21,1601,-192,-159,32*,·
CCCn1c(SCC(=O)N2CCN(c3ccc(OC)cc3)CC2)nc2c1c(=O)n(C)c(=O)n2C,19577*,-2,-1,0,0
CCOC(=O)c1nnn(-c2nonc2N)c1CN1CCc2ccccc2C1,20264*,-14,4,5,1
COc1ccc(C2=NOC(C(=O)Nc3ccc(C(C)=O)cc3)C2)cc1OC (centres undefined),10620,-4,4,1,2
O=C(O)CSc1nnc(Cn2c(=O)sc3ccccc32)n1-c1cccc(Cl)c1,20449*,-8,7,7,-5
COc1ccc(N=C2SC(CC(=O)Nc3ccccc3F)C(=O)N2Cc2ccco2)cc1 (centres undefined),2381,0,0,0,7
SMILES,Bead autofluor,Anthrax LF prot,BoNT-F LC inh,BoNT A protease,3CLpro inhibitor
Cc1cccc(Cn2nnc3c2C(=O)c2ccccc2C3=O)c1,16137*,-2,-3,0,4
CC(=O)Nc1cccc(C(=O)OC(C(=O)c2ccc(C)c(C)c2)c2ccccc2)c1 (centres undefined),19826*,-13,-2,-1,0
O=C(Nc1ccn(Cc2c(F)c(F)cc(F)c2F)n1)c1cccc(Cn2cc([N+](=O)[O-])cn2)c1,23743*,-2,-1,-2,3
Cc1cccc(NC(=O)c2ccc3c(c2)C(=O)N(Cc2cccnc2)C3=O)c1C,5705,-4,0,2,2
c1ccc(-c2nc(NC3CC3)nc(-n3ccnc3)n2)cc1,21514*,2,-9,-6,-1
COc1cccc(NC(=O)C(NCCC(C)C)c2ccccc2)c1 (centres undefined),9704,-6,-18,-1,2
